# Pol eta inh-1 = qHTS for Inhibitors of Polymerase Eta. Potency, µM (top dose mostly 114 µM), inactives show at the highest dose activity change, negative = inhibition, usual class: inhibitors. DNA polymerase eta (Homo sapiens), Q9Y253. 1.2% of 390,000 active. AID 588591, 2011. recombinant Pol eta, fluorescent DNA replication assay; also: % is scaled to controls: 0 for no effect and ±100 for the full control effect
#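 Pol eta at 10 nM preincubated with compounds 15 min at room temperature; reaction started with fluorescent substrate (50 nM final) and read kinetically at 0 and 10 min.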
# POLB inh = qHTS Assay for Inhibitors of DNA Polymerase Beta; Pol beta primer extension/strand displacement, fluorescence kinetic; Potency, µM (series often up to 114 µM), without a hit: at the top dose activity change, negative = inhibition, actives largely listed as inhibitors; 1.3% of 340,000 active; AID 485314, 2010; P06746; also: % is scaled to controls: 0 for no effect and ±100 for the full control effect
#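 Preincubation: enzyme (10 nM) with compound, 15 min, RT. Reaction: substrate added to 50 nM final. Reads: 0 and 10 min. Analysis: normalized, Hill fit.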
# WRN inhibitor = qHTS for Inhibitors of WRN Helicase | Bifunctional 3'-5' exonuclease/ATP-dependent helicase WRN (Homo sapiens), Q14191 | WRN helicase unwinding, fluorescent forked duplex, kinetic | Potency, µM (top dose mostly 114 µM), without a hit: at the top dose activity change, negative = inhibition, most hits filed as inhibitors | 0.46% of 360,000 active | AID 651768, 2012; also: % is scaled to controls: 0 for no effect and ±100 for the full control effect; nearly all actives have a fitted effect of over 55% in size
#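 Fluorescence dequenching readout, ex 525 nm/em 598 nm, kinetic mode: forked duplex DNA (100 nM final) with adjacent fluorophore and quencher unwound by WRN (20 nM final) with 2 mM ATP. Compound preincubation 15 min, room temperature.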
# Pol iota inh = qHTS for Inhibitors of Polymerase Iota; DNA polymerase iota (Homo sapiens), Q9UNA4; Pol iota fluorescent replication assay, 10 min; Potency, µM (series often up to 115 µM), without a hit: at the top dose activity, negative = inhibition, actives largely listed as inhibitors; 1% of 390,000 active; AID 588590, 2011
#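 Fluorescent replication assay read twice, at 0 min and 10 min after adding 50 nM (final) substrate. Enzyme (10 nM) and compounds were first incubated 15 min at room temperature; enzyme-free buffer wells were negative controls.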
# Pol kappa inh-1 = qHTS for Inhibitors of Polymerase Kappa; DNA polymerase kappa (Homo sapiens), Q9UBT6; AID 588579, 2011; Potency, µM (titrated, usually from 107 µM), without a hit: at the highest dose activity, negative = inhibition, hits mostly inhibitors; 0.53% of 400,000 active; purified Pol kappa, fluorescent DNA synthesis assay, 10 min; also: % is scaled to controls: 0 for no effect and ±100 for the full control effect
# Target sequence (Q9UBT6 whole entry, looked up): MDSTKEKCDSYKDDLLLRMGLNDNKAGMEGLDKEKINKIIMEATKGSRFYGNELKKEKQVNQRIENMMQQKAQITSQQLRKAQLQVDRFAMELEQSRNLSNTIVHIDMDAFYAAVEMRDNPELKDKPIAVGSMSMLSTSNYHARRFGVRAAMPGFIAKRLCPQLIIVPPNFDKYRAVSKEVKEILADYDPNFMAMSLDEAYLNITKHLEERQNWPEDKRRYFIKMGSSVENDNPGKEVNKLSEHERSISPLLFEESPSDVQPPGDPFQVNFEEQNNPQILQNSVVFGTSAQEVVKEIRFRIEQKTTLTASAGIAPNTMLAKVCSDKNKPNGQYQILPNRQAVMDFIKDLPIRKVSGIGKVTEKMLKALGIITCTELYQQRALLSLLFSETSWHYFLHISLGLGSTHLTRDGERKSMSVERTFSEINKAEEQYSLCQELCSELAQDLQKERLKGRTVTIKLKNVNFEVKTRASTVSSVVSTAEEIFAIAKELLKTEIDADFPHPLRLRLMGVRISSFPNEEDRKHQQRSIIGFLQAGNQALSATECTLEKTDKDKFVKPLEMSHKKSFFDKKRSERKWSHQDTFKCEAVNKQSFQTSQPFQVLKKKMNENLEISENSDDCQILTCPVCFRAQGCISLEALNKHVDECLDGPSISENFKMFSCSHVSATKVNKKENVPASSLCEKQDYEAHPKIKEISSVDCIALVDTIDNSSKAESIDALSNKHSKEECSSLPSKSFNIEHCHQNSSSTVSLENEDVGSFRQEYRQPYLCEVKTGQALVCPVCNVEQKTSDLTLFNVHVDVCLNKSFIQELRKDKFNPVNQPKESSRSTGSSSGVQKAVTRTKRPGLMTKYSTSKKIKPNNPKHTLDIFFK
#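 Activity was followed as the change in fluorescence between reads at 0 and 10 min after starting the reaction with 50 nM substrate. Beforehand, 10 nM polymerase had been preincubated with compound for 15 min at room temperature.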
# FEN1 inh = qHTS Assay for the Inhibitors of Human Flap endonuclease 1 (FEN1); Recombinant FEN1 flap cleavage, fluorescence, 15 min; P39748; 0.35% of 390,000 active; Potency, µM (titrated, usually from 114 µM), for the others: top-dose activity change, negative = inhibition, most hits filed as inhibitors; also: % is scaled to controls: 0 for no effect and ±100 for the full control effect; nearly all actives have a fitted effect of over 65% in size
#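 Nuclease activity of 10 nM FEN1 was measured after 15 min of room-temperature exposure to titrated compounds, by adding 50 nM flap substrate and reading plates at 0 and 15 min.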
# TbPGK inh = qHTS for inhibitors of Phosphogylcerate Kinase: Hit Validation Screen; shares compounds with Pol kappa inh-1; TbPGK coupled GAPDH assay, Kinase-Glo luminescence; Potency, µM (highest dose often 57.5 µM), without a hit: at the top dose activity change, negative = inhibition, usual class: inhibitors; 79% of 500 active; AID 686980, 2013; also: % is scaled to controls: 0 for no effect and ±100 for the full control effect; nearly all actives have a fitted effect of over 65% in size
# POLI cherry-pick = qHTS for Inhibitors of Polymerase Iota: Confirmatory Assay for Cherry-picked Compounds; shares compounds with Pol kappa inh-1; Pol iota primer extension, TAMRA/BHQ fluorescence; Potency, µM, actives largely listed as inhibitors; 77% of 1,500 active
# Pol kappa inh-2 = qHTS for Inhibitors of Polymerase Kappa: Confirmatory Assay for Cherry-picked Compounds; shares compounds with Pol eta inh-1; purified Pol-kappa, fluorescent strand-displacement substrate; Potency, µM, usual class: inhibitors; 76% of 920 active; AID 720501, 2013
# Pol eta inh-2 = qHTS for Inhibitors of Polymerase Eta: Confirmatory Assay for Cherry-picked Compounds. shares compounds with Pol eta inh-1. Pol eta primer extension, TAMRA/BHQ fluorescence, 10 min. Potency, µM, actives largely listed as inhibitors. 64% of 2,600 active
# Starred values were filed as active, the others as inactive; u = inconclusive; x = not tested or not shown; [ ] = another dose, or the depositor's remark. Shown are actives, neighbours in structure and some others; about 2.4% of the full set was active somewhere. Calls follow the shape of the dose curve; as a rule, active = well fitted curve in the direction sought with a large enough effect; inconclusive = small, poorly fitted or top-dose-only effect, or another doubt; inactive = no such curve, though single readings can be large; an effect the other way counts as inactive or inconclusive. Potency is read from the fitted curve at half-maximal effect.
SMILES,Pol eta inh-1,POLB inh,WRN inhibitor,Pol iota inh,Pol kappa inh-1,FEN1 inh,POLI cherry-pick,Pol kappa inh-2,Pol eta inh-2,others
CCOc1ccccc1CNC(=O)C1CCN(Cc2cc3ccccc3n2Cc2ccccc2)CC1,-15%,8%,x,17%,-6%[60.1 µM],-2%,x,x,x,
O=C(Nc1ccc(S(=O)(=O)Nc2nccs2)cc1)c1nn(-c2ccccc2)ccc1=O,6.3µM*,u,79µM*,-8%,2%,0%,21*,12*,24*,
Cc1ccc(NC(=O)c2ccc3c(c2)OCO3)cc1S(=O)(=O)N1CCOCC1,-7%,x,-11%,-14%,-12%,-19%,x,x,x,
CNC(=O)C1CCC(Cn2c(=O)c3sccc3n(CC(=O)Nc3cc(C)cc(C)c3)c2=O)CC1 (stereo not drawn),3%,2%,x,3%,6%,24%,x,x,x,TbPGK inh=-28%
O=C(O)COc1ccccc1/C=N/NC(=O)/C(=C\c1ccc2c(c1)OCO2)NC(=O)c1ccccc1,u,-15%,-16%[11.6 µM],u,-8%,-14%,42*,x,u,
Cc1cccc(Cn2cnc3c(cnn3C(C)(C)C)c2=O)c1F,x,x,x,0%,2%,-23%,x,x,x,
Cc1cc(C)c2cccc(N)c2n1,0%,33%,10%,68%,-15%,2%,x,x,x,
CCOC(=O)CN1C(=O)S/C(=C\c2ccc(-c3ccc(C(=O)O)c(Cl)c3)o2)C1=O,10µM*,u,-12%[11.6 µM],20µM*,40µM*,u,u,17*,30*,
CC1=C(C(=O)Nc2cccnc2)C(c2ccccc2)n2nc(SCc3ccccc3)nc2N1 (stereo not drawn),4%,27%,x,1%,-13%,-10%,x,x,x,
Oc1ccc(NCc2ccccc2OCc2ccc(Cl)cc2)cc1,-16%,u,x,u,u,-15%,x,x,u,
CCC(=O)Nc1ccc(C(=O)COC(=O)c2nc3nccc(C)n3n2)cc1,3.5µM*,x,u,4µM*,u,u,17*,17*,27*,
Cc1ccc(NC(=O)Cn2nnc(C(=O)NCCc3ccccc3)c2N)c(C)c1,u,-3%,0%,u,-11%,-6%,x,x,x,
COc1ccc(S(=O)(=O)N2CCCCC2)cc1NC(=O)CCc1nc2ccccc2c(=O)[nH]1,-11%,x,8%,-10%,2%,0%,x,x,x,
O=C(O)CCCN1C(=O)/C(=C/c2ccncc2)SC1=S,-4%,-3%,-2%,u,-14%,-4%,x,x,x,
COc1ccc2c(c1)O[C@@H]1c3ccc(OC)cc3OCC21 (stereo partly drawn),x,x,x,x,-2%[60.1 µM],x,x,x,x,
CCc1ccc2oc(-c3ccc(C)c(NC(=O)COc4ccccc4Cl)c3)nc2c1,x,x,x,-20%,-1%,1%,x,x,x,
Cc1ccc(S(=O)(=O)Nc2csc(C)c2C(=O)O)cc1,18µM*,8.9µM*,-25%,u,-44%,0%,67*,x,48*,
CC(=O)c1ccc(NC(=O)CSc2nnc3c(n2)[nH]c2ccccc23)cc1,45µM*,8.9µM*,x,-18%,3%,u,u,47*,u,
Cc1cc(/C=N/Nc2ccc([N+](=O)[O-])cn2)c(C)n1-c1ccc(C(=O)O)cc1,18µM*,u,50µM*,18µM*,79µM*,u,u,x,67*,
C(=C\c1ccnc2ccccc12)/c1ccc2ccccc2n1,x,x,x,28%,0%,u,x,x,x,
O=C(CSc1nc(-c2ccccc2)nc2c1Cc1ccccc1O2)Nc1ccc(C(=O)O)cc1,7.9µM*,2µM*,u,u,10µM*,u,9.5*,42*,u,
O=C1C(=Cc2cccc(O)c2O)SC(=S)N1CCCN1CCOCC1,20µM*,x,-31%[11.6 µM],x,x,x,u,x,u,
O=C1NC(=Nc2ccccc2)S/C1=C\C=C\c1ccco1,10µM*,2.5µM*,50µM*,11µM*,20µM*,u,38*,x,27*,
Cn1cnnc1SCC(=O)Nc1ncc([N+](=O)[O-])s1,2.8µM*,x,40µM*,7.9µM*,71µM*,u,19*,3.4*,15*,
O=C1NN(c2ccccc2)C(=O)/C1=C/c1ccc(Sc2cccc3ccccc23)o1,28µM*,20µM*,u,11µM*,u,u,75*,x,30*,
O=C(O)C1Nc2c(Cl)cc(Cl)c(Cl)c2C2C=CCC12 (stereo not drawn),14µM*,x,40µM*,10µM*,28µM*,35µM*,21*,x,24*,
CN(C)c1ccc(/C=C/c2c[n+](C)cc3ccccc23)cc1,x,x,x,-12%,-19%,u,x,x,x,
COc1ccc2[nH]c3c(=O)n(Cc4ccc(C(=O)NCC5CCCO5)cc4)c(=S)[nH]c3c2c1 (stereo not drawn),18µM*,89µM*,u,u,-32%,-31%,u,x,76*,
O=C(CSc1nc2ccccc2c(=O)[nH]1)c1ccc(O)c(O)c1,2.5µM*,20µM*,14µM*,13µM*,20µM*,u,u,19*,30*,TbPGK inh=u

# Screening data from PubChem.
